The supplement of paper PMC10981050
Several values for one entry are separate records, joined by “and”; a condition that tells them apart may be missing. Equal values may be shown once. Where a name gives a salt, the structure may show the parent alone.

Tests used:
Assay in all cases: cell viability relative to vehicle control; higher = less cytotoxic
Details in all cases: 10 µM
K562 = system: K562
Summary of the method: (§1)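 CRISPR-edited mutant clones and isogenic wild-type clones from four leukaemia lines were screened against Selleck bioactive, kinase and epigenetic probe libraries, with identity-inconsistent compounds excluded. Each compound was acoustically dispensed at a single 10 µM dose into 384-well plates holding 2000 cells in 50 µL medium per well. After 48 h the supernatant was removed and CellTiter-Glo luminescence was read. Viability was expressed as percent of the on-plate vehicle control and analysed in Genedata Screener.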

MARIMO = system: MARIMO
Summary of the method: as §1

MOLM14 = system: MOLM14
Summary of the method: as §1

OCI-AML2 = system: OCI-AML2
Summary of the method: as §1

SMILES	cell viability (K562; SRSF2 genotype: SRSF2 P95H/wt)	cell viability (K562; SRSF2 genotype: SRSF2 wt/wt)	cell viability (MARIMO; SRSF2 genotype: SRSF2 P95H/wt)	cell viability (MARIMO; SRSF2 genotype: SRSF2 wt/wt)	cell viability (MOLM14; SRSF2 genotype: SRSF2 P95H/wt)	cell viability (MOLM14; SRSF2 genotype: SRSF2 wt/wt)	cell viability (OCI-AML2; SRSF2 genotype: P95H/wt)	cell viability (OCI-AML2; SRSF2 genotype: wt/wt)
CCN1CCCC1CNC(=O)c1cc(S(=O)(=O)CC)c(N)cc1OC (centres undefined) [Amisulpride]	104% and 101%	105%	102%	107%	109%	108%	109%	110%
Cc1ncc(CO)c(CO)c1O [Pyridoxine]	98.2% and 103%	97.3%	107%	96.3%	101%	102%	106%	99.6%
OC1COC(O)C(O)C1O (stereo not drawn) [L(+)-Arabinose]	102% and 92.9%	96.7%	108%	112%	95.5%	101%	87.3%	113%
C[C@@H](Oc1cc(-c2cnn(C3CCNCC3)c2)cnc1N)c1c(Cl)ccc(F)c1Cl	1.39% and 1.02%	1.8%	23.6%	16.2%	0.46%	0.63%	0.4%	1.89%
COC(=O)N[C@H](C(=O)N1CCC[C@H]1c1ncc(-c2ccc(-c3ccc(-c4cnc([C@@H]5CCCN5C(=O)[C@@H](NC(=O)OC)C(C)C)[nH]4)cc3)cc2)[nH]1)C(C)C [Daclatasvir Digydrochloride]	79.2% and 78.8%	75.9%	62.1%	73.5%	67.7%	77.9%	78.2%	74%
COc1ccc(CCC(=O)c2c(O)cc(O[C@@H]3O[C@H](CO)[C@@H](O)[C@H](O)[C@H]3O[C@@H]3O[C@@H](C)[C@H](O)[C@@H](O)[C@H]3O)cc2O)cc1O [Neohesperidin dihydrochalcone (Nhdc)]	107% and 83.6%	84.9%	82.7%	90.5%	82.3%	86.8%	89.6%	84.9%
CN(C(Cc1ccc(OS(=O)(=O)c2cccc3cnccc23)cc1)C(=O)N1CCN(c2ccccc2)CC1)S(=O)(=O)c1cccc2cnccc12 (centres undefined)	80.8% and 87.8%	83.5%	74.4%	72.7%	79.8%	74.6%	75.7%	76.4%
CN(CCOc1ccc(CC2SC(=O)NC2=O)cc1)c1ccccn1 (centres undefined) [Rosiglitazone maleate]	98.8% and 97.5%	96%	102%	110%	101%	103%	91.5%	107%
C[C@@]12C[C@@]3(O)O[C@@H](O1)[C@]1(COC(=O)c4ccccc4)[C@@H]3C[C@]12O[C@@H]1O[C@H](COC(=O)c2ccccc2)[C@@H](O)[C@H](O)[C@H]1O [Benzoylpaeoniflorin]	99.7% and 101%	93.4%	96.2%	96.7%	104%	97.8%	93.9%	102%
C[C@@H]1COCCN1c1cc(C2(S(C)(=O)=O)CC2)nc(-c2cccc3[nH]ccc23)n1	8.63% and 11.6%	8.6%	20.2%	18%	22.2%	7.72%	16.2%	18.7%
CN1CC[C@@H](NC(=O)Nc2ccc(C#N)cc2)C[C@@H]1c1nc2ccccc2[nH]1	98.5% and 104%	107%	104%	109%	98.8%	100%	98.1%	112%
O=c1c(O)c(-c2ccc(O)cc2O)oc2cc(O)cc(O)c12 [Morin hydrate (Aurantica)]	94.3% and 106%	106%	108%	108%	107%	107%	107%	102%
O=C(Cc1ccccc1)Nc1nnc(CCSCCc2nnc(NC(=O)Cc3ccccc3)s2)s1	81.3% and 83.7%	88.7%	75.9%	72.4%	82.9%	91.2%	68.5%	78.7%
Cn1cc(/C=C/C(=O)c2cccc(F)c2)cc1/C=C/C(=O)NO	90.3% and 97.5%	99.5%	61.5%	72.4%	70.1%	64.5%	59.5%	65.3%
C[C@H](NC(=O)/C(C#N)=C/c1cccc(Br)n1)c1ccccc1	25.6% and 17.4%	20.6%	11.2%	7.31%	2.5%	0.75%	10.2%	7.71%
CCc1cc(/C(C)=N/OCc2ccc(C3CCCCC3)c(C(F)(F)F)c2)ccc1CN1CC(C(=O)O)C1 [BAF312 (Siponimod)]	86.8% and 89.2%	87%	79.3%	67.2%	66.5%	66.3%	48.1%	49.8%
CCNC(=O)c1noc(-c2cc(C(C)C)c(O)cc2O)c1-c1ccc(CN2CCOCC2)cc1 [Luminespib (AUY-922, NVP-AUY922)]	16.9% and 29.2%	25.6%	32.3%	26%	1.2%	1.31%	12.3%	20.7%
COc1cc(Nc2ncc(F)c(Nc3ccc4c(n3)N(COP(=O)(O)O)C(=O)C(C)(C)O4)n2)cc(OC)c1OC [R788 (Fostamatinib)]	65.8% and 65.1%	59.4%	63.8%	57%	3.63%	6.37%	11.3%	21.2%
NC(=O)Cc1cccc(C(=O)c2ccccc2)c1N [Nepafenac]	96.5% and 95.7%	91.7%	93.8%	93.8%	95.4%	96.5%	87.7%	92.4%
CC(C)=CCC[C@](C)(O[C@@H]1O[C@H](CO[C@@H]2OC[C@H](O)[C@H](O)[C@H]2O)[C@@H](O)[C@H](O)[C@H]1O)[C@H]1CC[C@]2(C)[C@@H]1[C@H](O)C[C@@H]1[C@@]3(C)CC[C@H](O[C@@H]4O[C@H](CO)[C@@H](O)[C@H](O)[C@H]4O[C@@H]4O[C@H](CO)[C@@H](O)[C@H](O)[C@H]4O)C(C)(C)[C@@H]3CC[C@]12C [Ginsenoside Rb2]	86% and 89.7%	84%	88.4%	98.1%	92.2%	87.7%	83.2%	101%
O=C(O)C1=CO[C@@H](O[C@@H]2O[C@H](CO)[C@@H](O)[C@H](O)[C@H]2O)[C@@H]2C(CO)=CC[C@H]12 [Geniposidic acid]	105% and 91.2%	93.8%	89.8%	105%	92.5%	91.6%	90.8%	107%
Nc1nc(NCCc2ccc(O)cc2)nc2nc(-c3ccco3)nn12	92.4% and 100%	94.8%	102%	110%	94.4%	104%	97%	104%

SMILES	cell viability (K562; SRSF2 genotype: SRSF2 P95H/wt)	cell viability (K562; SRSF2 genotype: SRSF2 wt/wt)	cell viability (MARIMO; SRSF2 genotype: SRSF2 P95H/wt)	cell viability (MARIMO; SRSF2 genotype: SRSF2 wt/wt)	cell viability (MOLM14; SRSF2 genotype: SRSF2 P95H/wt)	cell viability (MOLM14; SRSF2 genotype: SRSF2 wt/wt)	cell viability (OCI-AML2; SRSF2 genotype: P95H/wt)	cell viability (OCI-AML2; SRSF2 genotype: wt/wt)
CCCCOc1nc(N)c2c(n1)N(Cc1cccc(CN3CCCC3)c1)CC(=O)N2	86.2% and 92.1%	90%	87%	91.3%	97.2%	93.4%	97.4%	90.6%
O=c1cc(-c2ccccc2)oc2cc(O)c(O)c(O)c12 [Baicalein]	81.4% and 80%	80.5%	88.2%	83.8%	74.8%	85.2%	91.2%	82.6%
CCOC(=O)c1cc2ccccc2oc1=O [Ethyl Coumarin-3-carboxylate]	96.8% and 96.2%	92.9%	94.3%	97.2%	88.7%	98%	95%	96.8%
O=C(CCCCCN1C(=O)c2cccc3cccc(c23)C1=O)NO [Scriptaid]	1.69% and 12.5%	11.4%	4.53%	4.11%	0.6%	0.53%	0.32%	0.98%
O=C[C@H](O)[C@@H](O)[C@H](O)CO [Xylose]	95% and 93.8%	96%	90.4%	96.1%	91.8%	95.2%	103%	88.2%
CC(=O)c1ccc(O)cc1O [2,4-Dihydroxyacetophenone]	100% and 87%	86.2%	93.5%	99.8%	96%	94.1%	92.3%	94.8%
Cc1cc(-n2c(=O)[nH]c(=O)n(C)c2=O)ccc1Oc1ccc(SC(F)(F)F)cc1 [Toltrazuril]	105% and 104%	103%	107%	109%	99.7%	101%	105%	104%
Cc1cccc(C)c1N(CC(=O)Nc1ccc(-c2ncon2)cc1)C(=O)C1CCS(=O)(=O)CC1 [Amenamevir]	99.9% and 92.8%	98.8%	94.5%	106%	96.4%	105%	88.5%	93.4%
CC(=O)C1=C(O)C=C2Oc3c(C(C)=O)c(O)c(C)c(O)c3C2(C)C1=O (single isomer, unassigned; (+)) [(+)-Usniacin (D-Usnic acid)]	98.5% and 99.9%	97.7%	95.4%	106%	95%	99%	90.8%	98.9%
CCN[C@H]1CN(CCCOC)S(=O)(=O)c2sc(S(N)(=O)=O)cc21 [Brinzolamide]	87.4% and 79.5%	85.7%	83.7%	88.2%	83.2%	86.5%	84.2%	90.2%
COc1ccc2[nH]cc(CCNC(C)=O)c2c1 [Melatonin]	104% and 109%	100%	109%	101%	103%	105%	118%	103%
C[C@H](Nc1ncnc2nc[nH]c12)c1cc2cccc(Cl)c2c(=O)n1-c1ccccc1 [Duvelisib (IPI-145, INK1197)]	93.1% and 95.6%	94.3%	67.6%	62.3%	50.2%	51.6%	28.7%	38%
C#C[C@]1(O)CC[C@H]2[C@@H]3CCc4cc(OC5CCCC5)ccc4[C@H]3CC[C@@]21C [Quinestrol]	78.4% and 83.7%	71%	62.4%	57.9%	78.8%	79.2%	49.7%	60.6%
CCOC(=O)C1=C(N)Oc2ccc(Cl)cc2C1C(C#N)C(=O)OCC (centres undefined)	85.4% and 84.9%	65.4%	56.6%	55.8%	64.2%	93.2%	63.7%	64.2%
O=c1c2ccccc2nc2n1CCc1c-2[nH]c2ccccc12 [Rutaecarpine (Rutecarpine)]	103%	103%	98.5%	106%	101%	103%	95.5%	104%
CN1[C@@H]2CC[C@H]1C[C@@H](OC(c1ccccc1)c1ccccc1)C2 [Benztropine mesylate]	82.3% and 93.2%	87%	81.9%	91.2%	83.7%	100%	88%	79.9%
O=C(C=Cc1cccnc1)c1ccncc1	81.1% and 89%	77.7%	64.4%	62.8%	19.3%	18.4%	16.8%	28.9%
O=S(=O)(Cl)c1ccc(-c2ccccc2)cc1 [Biphenyl-4-sulfonyl chloride]	109% and 104%	107%	99%	100%	108%	105%	105%	113%
CSCC1CN(/N=C/c2ccc([N+](=O)[O-])o2)C(=O)O1 (centres undefined) [Nifuratel]	85.1% and 77.7%	78.8%	78.3%	82.2%	77%	80.1%	79.1%	87.3%
Cn1nnnc1SCC1=C(C(=O)O)N2C(=O)[C@@H](NC(=O)[C@H](OC=O)c3ccccc3)[C@H]2SC1 [S3638 Cefamandole (nafate).cdx]	103% and 97.5%	102%	97.5%	103%	99.4%	104%	97.7%	97.6%
COc1cc(C)c(/C=C/C(C)=C/C=C/C(C)=C/C(=O)O)c(C)c1C [Acitretin]	87% and 91.6%	90%	79.1%	88.1%	87.4%	89.2%	32.6%	52%
